Test results taken from PubChem BioAssay (NCI).
Several values for one entry are separate records, joined by “and”; a condition that tells them apart may be missing. Equal values may be shown once. Compounds without any hit were thinned out: in the full panel of roughly 83,000, 20% have a hit.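 Activity criterion: percent growth below 10, measured after cells in 96-well plates were exposed to a single compound concentration for 48 hours.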 Activity calls are given as the source filed them.

Experiments:
Assay in all cases: NCI-60 one-dose screen, 48 h (100 = growth as untreated, 0 = no growth, -100 = all killed)
Details in all cases: 10 µM unless noted
HCT-15 colon = test system: HCT-15 colon
HT29 colon = test system: HT29 colon
SNB-75 CNS = test system: SNB-75 CNS
SNB-19 CNS = test system: SNB-19 CNS
U251 CNS = test system: U251 CNS
PC-3 prostate = test system: PC-3 prostate
SK-MEL-5 melanoma = test system: SK-MEL-5 melanoma
UACC-62 melanoma = test system: UACC-62 melanoma
LOX IMVI melanoma = test system: LOX IMVI melanoma
SK-MEL-28 melanoma = test system: SK-MEL-28 melanoma
EKVX NSCLC = test system: EKVX NSCLC
SN12C renal = test system: SN12C renal
UO-31 renal = test system: UO-31 renal
TK-10 renal = test system: TK-10 renal
CAKI-1 renal = test system: CAKI-1 renal
A498 renal = test system: A498 renal
CCRF-CEM leukemia = test system: CCRF-CEM leukemia
SK-MEL-2 melanoma = test system: SK-MEL-2 melanoma
ACHN renal = test system: ACHN renal
MOLT-4 leukemia = test system: MOLT-4 leukemia

Compound | growth (HCT-15 colon) | growth (HT29 colon) | growth (SNB-75 CNS) | growth (SNB-19 CNS) | growth (U251 CNS) | growth (PC-3 prostate) | growth (SK-MEL-5 melanoma) | growth (UACC-62 melanoma) | growth (LOX IMVI melanoma) | growth (SK-MEL-28 melanoma) | growth (EKVX NSCLC) | growth (SN12C renal) | growth (UO-31 renal) | growth (TK-10 renal) | growth (CAKI-1 renal) | growth (A498 renal) | growth (CCRF-CEM leukemia) | growth (SK-MEL-2 melanoma) | growth (ACHN renal) | growth (MOLT-4 leukemia)
Cc1ncsc1CCO | 111% (inactive) and 106% (inactive) | 101% (inactive) and 95.6% (inactive) | 111% (inactive) and 91.5% (inactive) | 108% (inactive) and 103% (inactive) | 99.6% (inactive) and 99.8% (inactive) | 103% (inactive) and 98.3% (inactive) | 109% (inactive) and 98.2% (inactive) | 111% (inactive) and 95.5% (inactive) | 97.6% (inactive) and 103% (inactive) | 116% (inactive) and 104% (inactive) | 112% (inactive) and 99.6% (inactive) | 109% (inactive) and 96.6% (inactive) | 95.7% (inactive) and 89.7% (inactive) | 103% (inactive) and 89.4% (inactive) | 101% (inactive) | 81.3% (inactive) and 97.6% (inactive) | 39.9% (inactive) and 121% (inactive) |  |  | 
O=C(CN1CCOCC1)N1CCOCC1 | 111% (inactive) and 98% (inactive) | 91% (inactive) | 106% (inactive) and 104% (inactive) | 103% (inactive) and 105% (inactive) | 107% (inactive) |  | 107% (inactive) and 105% (inactive) | 93.9% (inactive) and 96.6% (inactive) | 99.6% (inactive) and 100% (inactive) | 123% (inactive) and 107% (inactive) | 117% (inactive) and 84% (inactive) | 95.9% (inactive) and 97.7% (inactive) | 68% (inactive) and 80% (inactive) | 96.8% (inactive) and 104% (inactive) | 105% (inactive) and 88.3% (inactive) | 108% (inactive) | 106% (inactive) | 109% (inactive) | 108% (inactive) and 98.9% (inactive) | 
CCN(CC)CCc1nc(-c2ccccc2)no1 | 78.8% (inactive) and 111% (inactive) | 64.3% (inactive) and 93.3% (inactive) | 82.1% (inactive) and 72.2% (inactive) | 89.7% (inactive) and 94.2% (inactive) | 52.7% (inactive) and 99.4% (inactive) | 81.3% (inactive) and 96.7% (inactive) | 84.6% (inactive) and 116% (inactive) | 77% (inactive) and 95.9% (inactive) | 63.9% (inactive) and 94.6% (inactive) | 89.5% (inactive) and 106% (inactive) | 90.6% (inactive) and 98.4% (inactive) |  | 65.9% (inactive) and 68.2% (inactive) | 85.1% (inactive) and 107% (inactive) | 92.3% (inactive) and 88.2% (inactive) | 108% (inactive) and 110% (inactive) | 44.2% (inactive) and 90.8% (inactive) |  | 83.2% (inactive) and 110% (inactive) | 101% (inactive)
CC1=NN(c2ccccc2)C(=O)C1C(=O)c1ccccc1 (centres undefined) | 108% (inactive) | 107% (inactive) | 103% (inactive) | 95.1% (inactive) | 94.4% (inactive) | 87.9% (inactive) | 99.1% (inactive) | 99.2% (inactive) | 96.9% (inactive) | 101% (inactive) | 95% (inactive) |  | 90.6% (inactive) | 107% (inactive) | 95.9% (inactive) | 92.4% (inactive) | 88.4% (inactive) | 96.6% (inactive) | 99.4% (inactive) | 95.8% (inactive)
O=C1c2ccccc2C(=O)N1/N=C/c1ccc2c(c1)OCO2 | 98.2% (inactive) | 94.3% (inactive) | 104% (inactive) | 93% (inactive) | 99.8% (inactive) | 74.1% (inactive) | 105% (inactive) | 90.3% (inactive) | 100% (inactive) | 103% (inactive) | 116% (inactive) |  | 81.2% (inactive) | 102% (inactive) | 110% (inactive) | 81.4% (inactive) | 93.1% (inactive) |  | 94.2% (inactive) | 86.3% (inactive)
CC(/C=N/N1C(=O)c2ccccc2C1=O)c1ccccc1 (centres undefined) | 98.2% (inactive) | 108% (inactive) | 83% (inactive) | 95.9% (inactive) | 99.5% (inactive) | 102% (inactive) | 99.4% (inactive) | 111% (inactive) | 98.3% (inactive) | 103% (inactive) |  |  | 88.1% (inactive) | 113% (inactive) | 83.6% (inactive) | 98% (inactive) | 110% (inactive) | 110% (inactive) | 97.4% (inactive) | 106% (inactive)
Cc1ccc(NCSc2ccc(Cl)cc2)cc1 | 77.1% (inactive) and 90.7% (inactive) | 79.4% (inactive) and 75.7% (inactive) | 86% (inactive) and 91.7% (inactive) | 89.3% (inactive) and 90% (inactive) | 71.4% (inactive) and 79.1% (inactive) | 66.8% (inactive) and 62.3% (inactive) | 86.5% (inactive) and 102% (inactive) | 82.3% (inactive) and 85% (inactive) | 88.6% (inactive) and 95.2% (inactive) | 86.9% (inactive) and 94.3% (inactive) | 92.7% (inactive) and 77.3% (inactive) | 46.2% (inactive) and 42.7% (inactive) | 27% (inactive) and 14.7% (inactive) | 90.8% (inactive) and 78.2% (inactive) | 59.5% (inactive) | 62.5% (inactive) and 66.3% (inactive) | 17.8% (inactive) |  |  | 25.1% (inactive) and 47.8% (inactive)
CCN(CC)CCCC(C)N(Cc1ccccc1)CC(O)c1ccc(Cl)cc1 (centres undefined) | 101% (inactive) and 97.9% (inactive) | 108% (inactive) and 92.5% (inactive) | 109% (inactive) and 90.6% (inactive) | 109% (inactive) and 107% (inactive) | 105% (inactive) and 102% (inactive) | 87.7% (inactive) and 93.2% (inactive) | 100% (inactive) and 105% (inactive) | 95.8% (inactive) and 106% (inactive) | 99.7% (inactive) and 97.5% (inactive) | 109% (inactive) and 106% (inactive) | 106% (inactive) and 96.2% (inactive) |  | 94.7% (inactive) and 90.9% (inactive) | 91.8% (inactive) and 90.4% (inactive) | 109% (inactive) | 91% (inactive) and 116% (inactive) | 103% (inactive) and 120% (inactive) | 105% (inactive) and 103% (inactive) | 117% (inactive) and 103% (inactive) | 107% (inactive) and 103% (inactive)
CC(=O)c1ccc2c(c1)N(CCCN1CCN(CCO)CC1)c1ccccc1S2 | 38.2% (inactive) and -17.3% (active) | 69.1% (inactive) and -22.6% (active) | 67% (inactive) and -12.1% (active) | 114% (inactive) and 46.4% (inactive) | 85.7% (inactive) and 20.6% (inactive) | 69.7% (inactive) and 24.2% (inactive) | 88.9% (inactive) and -99.1% (active) | 95.8% (inactive) and -58.7% (active) | 80.1% (inactive) and -85.2% (active) | 77.9% (inactive) and -91.7% (active) | 83.9% (inactive) and 60.6% (inactive) |  | 56.9% (inactive) and 2.41% (active) | 86.4% (inactive) and 27.5% (inactive) | 77.3% (inactive) and 15.7% (inactive) | 85.1% (inactive) and 28.6% (inactive) | 80.8% (inactive) and 16.2% (inactive) | 2.74% (active) and -42% (active) | 95.5% (inactive) and 30.7% (inactive) | 60.4% (inactive) and 4.26% (active)
